This note sets out measurements from PubChem BioAssay.

For orientation: inhibition means the relative decrease from the control value, in per cent.

Structures are written as SMILES. Values without a mark were called inactive. No rule for the calls is given here.

This assay deals with Pantothenate synthetase (Mycobacterium tuberculosis (strain ATCC 25618 / H37Rv)) (UniProt P9WIL5). As to the kind of experiment: Coupled enzyme confirmation of inhibitors against recombinant Mtb PanC (AID 375).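 Also: 0% = full reaction with vehicle and 100% = no enzyme background.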 The note with it: coupled enzyme assay; at 10 µM, stronger effect = higher value.
Chain of Pantothenate synthetase (Mycobacterium tuberculosis (strain ATCC 25618 / H37Rv)) (P9WIL5 whole entry, looked up): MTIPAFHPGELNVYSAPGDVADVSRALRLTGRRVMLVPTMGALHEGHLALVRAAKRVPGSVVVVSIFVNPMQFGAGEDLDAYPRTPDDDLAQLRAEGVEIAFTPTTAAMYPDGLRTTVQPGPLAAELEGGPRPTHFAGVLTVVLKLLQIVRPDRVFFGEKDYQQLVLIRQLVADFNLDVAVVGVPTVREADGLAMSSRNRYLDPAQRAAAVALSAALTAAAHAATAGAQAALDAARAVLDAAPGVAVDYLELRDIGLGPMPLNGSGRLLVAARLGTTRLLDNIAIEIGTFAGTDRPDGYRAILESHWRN
In the case of `CNC(=O)NCCN1CCCC1=O`, the inhibition was 6%.

For the compound `O=C(CCCNS(=O)(=O)c1ccccc1)NCc1ccco1`, the inhibition was 0%.

Turning to `CCC(=O)c1cc(F)c(N2CCN(C(=O)c3ccco3)CC2)cc1C`, the inhibition was 7%.

On to `CC(=O)c1cc(-c2ccccc2)n(CC(=O)N2CCN(C3CCCC3)CC2)c1C`, for which the inhibition was 11%.

In the case of `CCOC(=O)C1=C(CS(=O)(=O)c2ccc(F)c(C)c2)NC(=O)NC1c1ccc(O)c(O)c1` (stereo not given), the inhibition is 7%.

On to `O=C(Nc1cccnc1)c1cc2c(ccc3ccccc32)o1`, for which the inhibition is 0%.

Consider `COc1cccc(Nc2nnc(SCC(=O)N3CC(C)OC(C)C3)s2)c1` (stereo not given), for which the inhibition was 2%.

As for `CC(C)OC(=O)CCCCCN1C(=O)CSC1=S`, the inhibition is 1%.

With `Cc1nn(-c2ccccc2)c(C)c1C(=O)OCC(=O)c1c(N)n(CC(C)C)c(=O)n(C)c1=O`, the inhibition is 9%.

In the case of `O=C(O)CCCNS(=O)(=O)c1ccc(NCc2ccccc2)c(C(=O)O)c1`, the inhibition is 0%.

For `CC(CCc1ccco1)NC(=O)Cn1ncc2c1-c1ccccc1OC2` (stereo not given), the inhibition was 5%.

As to `CCOCCCNC(=O)C1CCC(=O)N1CCc1ccccc1` (stereo not given), the inhibition was 5%.

On to `COCCNC(=O)c1ccc(CS(=O)(=O)c2c(Cl)cccc2Cl)o1`, for which the inhibition was 0%.

Regarding `CCOc1ccccc1CNC(=O)CCN1C(=O)COc2ccccc21`, the inhibition was 0%.

On to `COc1ccc(S(=O)(=O)N2CCC(C(=O)c3ccc4c(c3)OCCO4)CC2)cc1`, for which the inhibition was 0%.

Take `Nc1nc2n(n1)C(c1cccc(Br)c1)CC(c1ccc(F)cc1)N2` (stereo not given): the inhibition is 0%.

Regarding `CCN(Cc1cc2cc(OC)ccc2[nH]c1=O)C(=O)c1ccncc1`, the inhibition is 4%.

Turning to `O=C(CCN1CCN(C(=O)c2ccco2)CC1)Nc1ccc(F)cc1`, the inhibition is 2%.

`CCOC(=O)N1CCC(n2c(SCC(=O)NCc3ccco3)nc3ccsc3c2=O)CC1`: the inhibition is 0%.

`Cn1c(=O)[nH]c(=O)c2c1nc(N1CCNCC1)n2CCOc1ccccc1`: the inhibition is 0%.

Take `CN(C)CCCN1C(=O)c2oc3ccccc3c(=O)c2C1c1cccs1` (stereo not given): the inhibition is 0%.

On to `C1CCc2nnc(-c3nnc4n3CCCCC4)n2CC1`, for which the inhibition is 10%.

`Cc1cccc(C2CC(c3ccccc3)Nc3nc(N)nn32)c1` (stereo not given): the inhibition was 0%.

In the case of `CN1Cc2c(N)cccc2C(c2ccccc2)C1` (stereo not given), the inhibition was 0%.

Regarding `CCn1c(=O)cc(OCC(=O)NC2CCCCC2)c2ccccc21`, the inhibition was 0%.

Turning to `O=C(O)[C@@H]1CCCN1c1ncnc2sc3c(c12)CCC3`, the inhibition was 6%.

With `CC(=O)N1CCc2cc(S(=O)(=O)CCC(=O)N3CCN(C(=O)c4ccco4)CC3)ccc21`, the inhibition is 6%.

Consider `Cc1ccc(CSC2=NCCN2C(=O)c2ccco2)cc1`, for which the inhibition is 0%.

Consider `Cc1nc(CNS(=O)(=O)c2ccc3c(c2)OCCO3)cs1`, for which the inhibition was 0%.

As for `CCc1nnc(NC(=O)NCN2C(=O)C3C4C=CC(C4)C3C2=O)s1` (stereo not given), the inhibition was 0%.

Take `O=C(O)CCCC(=O)NCCc1ccncc1`: the inhibition is 0%.

For the compound `Nc1ncnc2c1ncn2[C@@H]1O[C@H](CO)[C@@H](O)[C@H]1O`, the inhibition is 0%.

With `O=C(CCN1CCOCC1)Nc1ccc2c(c1)CCC2`, the inhibition was 4%.

Turning to `Cc1nc2ccc(S(=O)(=O)NC(C(=O)Nc3nccs3)C(C)C)cc2s1` (stereo not given), the inhibition is 0%.

For the compound `Cc1c(NC(=O)C2(c3ccccc3)CCOCC2)c(=O)n(-c2ccccc2)n1C`, the inhibition is 3%.

Regarding `CC(=O)Nc1ccc(NC(=O)C(C)Oc2ccccc2F)cc1` (stereo not given), the inhibition was 0%.

Take `O=C(CSc1nnnn1C1CCCC1)NCc1ccc2c(c1)OCO2`: the inhibition is 0%.

`CC(C)C(c1nnnn1CC1CCCO1)N1CCN(Cc2ccc3c(c2)OCO3)CC1` (stereo not given): the inhibition is 0%.

With `O=S(=O)(c1cccc2cnccc12)N1CCCNCC1`, the inhibition is 3%.

Regarding `O=C1CC(c2cccs2)CC2=C1C(c1ccccc1)n1ncnc1N2` (stereo not given), the inhibition was 3%.
